Screening results as filed in PubChem BioAssay.
Most compounds without a hit are left out; they make up all but 18% or so of the library.
IL-1B inflam inh – inflammasome signaling inhibition, IL-1 beta readout; THP-1 LPS/ATP IL-1B secretion, AlphaLISA, 16 h; hits give low values; activity change, % at 57.5 µM; actives 4.7% (n = 360,000); AID 743279; in the data active means activity change below about -50%; inconclusive means mostly about -30% to -49%; further: on the % scale 0 is the no-effect control and ±100 the full control effect
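THP-1 cells pretreated 1 hr with compounds (up to 57.5 uM final), then stimulated with LPS (250 ng/mL final) plus ATP (1.25 mM final); secreted IL-1B measured by AlphaLISA after 16 hr, decreased signal indicating inhibition.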
TDP1 inh – blocks human tyrosyl-DNA phosphodiesterase 1 | actives 0.28% (n = 350,000) | Q9NUW8 | Potency, µM (highest dose often 130 µM), for inactives: at the highest dose activity change, negative = inhibition, hits mostly inhibitors | recombinant TDP1, AlphaScreen DNA substrate cleavage; further: potency means the concentration at half of the fitted maximal effect; on the % scale 0 is the no-effect control and ±100 the full control effect; nearly all actives have a fitted effect of over 40% in size
Target sequence (Q9NUW8 whole entry, looked up): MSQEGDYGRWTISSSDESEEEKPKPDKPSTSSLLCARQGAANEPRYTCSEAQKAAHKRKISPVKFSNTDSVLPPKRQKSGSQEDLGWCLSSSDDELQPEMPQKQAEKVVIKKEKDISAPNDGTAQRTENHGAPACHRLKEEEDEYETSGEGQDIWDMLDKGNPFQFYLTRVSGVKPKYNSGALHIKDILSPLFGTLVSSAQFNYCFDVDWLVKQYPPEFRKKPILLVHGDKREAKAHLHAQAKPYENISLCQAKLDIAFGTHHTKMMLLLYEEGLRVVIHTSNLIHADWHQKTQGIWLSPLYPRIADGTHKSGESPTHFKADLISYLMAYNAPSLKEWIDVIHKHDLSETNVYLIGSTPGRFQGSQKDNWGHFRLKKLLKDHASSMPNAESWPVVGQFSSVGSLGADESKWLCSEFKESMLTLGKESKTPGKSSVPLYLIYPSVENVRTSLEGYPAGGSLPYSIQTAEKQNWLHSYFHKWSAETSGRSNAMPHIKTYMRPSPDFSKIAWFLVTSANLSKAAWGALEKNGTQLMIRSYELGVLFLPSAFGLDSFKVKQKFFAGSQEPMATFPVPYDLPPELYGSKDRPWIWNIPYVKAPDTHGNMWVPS
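Signal: AlphaScreen proximity between streptavidin donor and anti-FITC acceptor beads on intact substrate. Reaction: Tdp1 1 nM, substrate 15 nM final, 5 min RT after 15 min compound preincubation.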
DT40 TDP1 CPT – DT40-hTDP1 cell growth loss with CPT. chicken DT40 Tdp1-/-;hTDP1 cells + 20 nM CPT, ATP luminescence, 48 h. Potency, µM (highest dose often 46.2 µM), for the others: at the top dose activity change, negative = growth inhibition, most hits filed as inhibitors. actives 12% (n = 420,000); further: potency means the concentration at half of the fitted maximal effect; on the % scale 0 is the no-effect control and ±100 the full control effect; nearly all actives have a fitted effect of over 55% in size
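Chicken DT40 Tdp1-/- cells complemented with human TDP1, 400 cells/well, exposed to compounds plus 20 nM camptothecin for at least 48 h at 37 C; viability read as ATP content by CellTiter-Glo luminescence.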
TDP1 cell noCPT – qHTS for Inhibitors of human tyrosyl-DNA phosphodiesterase 1 (TDP1): qHTS in cells in absence of CPT. DT40 Tdp1-/- hTDP1 cells, no CPT, ATP luminescence, 48 h. Potency, µM (highest dose often 46.2 µM), without a hit: at the highest dose activity change, negative = growth inhibition, most hits filed as inhibitors. actives 15% (n = 420,000). AID 686978, 2013; further: potency means the concentration at half of the fitted maximal effect; on the % scale 0 is the no-effect control and ±100 the full control effect; nearly all actives have a fitted effect of over 55% in size
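Growth kinetics read by CellTiter-Glo luminescence after ≥48 hr at 37 °C. Cells: DT40 Tdp1-/- stably carrying human TDP1, 400 per well, compound exposure in the absence of CPT (DMSO vehicle).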
HepG2 tox – kills HepG2 cells in TGF-b inhibitor counter-screen; HepG2 CAGA-GFP viability, ATP luminescence, 18 h; Potency, µM (titrated, usually from 46.1 µM), for inactives: top-dose activity change, negative = cytotoxicity, usual class: cytotoxic; actives 0.76% (n = 410,000); further: potency means the concentration at half of the fitted maximal effect
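HepG2 CAGA-GFP cells (1000/well, DMEM with 1% FBS) received compound, then TGF-beta at 500 pg/mL final, and were incubated 18 hours at 37 degrees C. Viability was read by CellTiter-Glo luminescence. Media-only wells were set as complete cell-killing and DMSO as no toxicity.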
TGFb SMAD3 inh – blocks TGF-b signaling. Potency, µM (doses to about 46.1 µM), for the others: at the highest dose activity, negative = inhibition, usual class: inhibitors. actives 1.2% (n = 410,000). HepG2 CAGA-GFP TGF-b/SMAD3 reporter, GFP fluorescence, 18 h; TGF-beta stimulated, 500 pg/mL final. AID 588855; further: potency means the concentration at half of the fitted maximal effect; on the % scale 0 is the no-effect control and ±100 the full control effect; nearly all actives have a fitted effect of over 65% in size
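Using HEPG2 CAGA-GFP reporter cells at 1000 cells/well, we pinned test compounds, stimulated with recombinant TGF-beta (500 pg/mL final) and measured total well GFP after 18 h.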
* = called active by the depositor; ? = inconclusive; / = not tested or not shown; [ ] = remark or other dose. Unless noted, the call rests on the fitted dose curve; in most records, active means well fitted curve in the direction sought with a large enough effect; inconclusive means small, poorly fitted or top-dose-only effect, or another doubt; inactive means no such curve, though single readings can be large; an effect the other way counts as inactive or inconclusive.

SMILES | IL-1B inflam inh | TDP1 inh | DT40 TDP1 CPT | TDP1 cell noCPT | HepG2 tox | TGFb SMAD3 inh
CCCCCc1c(-c2ccccc2F)ncn1CCc1ccccc1OC | -95* | / | 16µM* | 18µM* | / | /
O=C(N/N=C/c1ccccc1OCc1ccccc1Cl)c1cccnc1 | 49 | 4% | ? | 23µM* | -9% | -2%
COc1ccc(NC(=O)C2CC(=O)N/C(=N/NC(=O)c3ccc(Cl)cc3)S2)cc1 (configuration not stated) | 1 | 7% | -3% | 5% | -6% | -1%
CCOc1cc(/C=N/N=C2/NC(=O)C(CC(=O)O)S2)ccc1OCc1ccc(Cl)cc1Cl (configuration not stated) | 11 | 20µM* | ? | -13% | 7% | 16%
FC(F)(F)C1=Nc2cccc3cccc(c23)N1 | -16 | / | 4.1µM* | 4.6µM* | 0% | -6%
CN(C(=O)C=Cc1ccco1)c1ccccc1 | -5 | / | ? | ? | -55% | -5%
O=c1cc(O)n(-c2ccccc2)c(=S)[nH]1 | 11 | -7% | 21µM* | ? | 22% | ?
CSc1ncccc1C(=O)Nc1nc(C(C)(C)C)cs1 | -18 | 0% | -17% | ? | -2% | 16%
CCOc1c(Br)cc(C2C=C(C(=O)O)Nc3ncnn32)cc1OC (configuration not stated) | / | 0% | 2% | 32% | -4% | 27%
Cc1cc(C)nc(Sc2c(C)nn(-c3ccccc3)c2C)n1 | 7 | 1% | ? | 21µM* | -6% | -10%
N=c1sccn1CC(=O)Nc1ccccc1Oc1ccccc1 | -29 | 5% | -1% | -10% | -10% | -3%
Cc1ccc(C)c(NC(=O)C(=O)NCCc2csc(-c3cccc(F)c3)n2)c1 | / | -2% | ? | -13% | 1% | ?
CSCCC(c1nc2ccccc2[nH]1)n1c(/C=C/c2ccc(F)c(F)c2)nc2ccccc21 (configuration not stated) | -21 | / | ? | ? | / | /
O=C(COC(=O)CNC(=O)c1sc2ccccc2c1Cl)Nc1c(Cl)cc(Cl)cc1Cl | 0 | 0% | 2% | -16% | 0% | 1%
Cc1oc2c(c(C)cc3oc(=O)c(CC(=O)N[C@@H](CCCNC(N)=O)C(=O)O)c(C)c32)c1C | -5 | / | -15% | -18% | -10% | 14%
O=C(CCS(=O)(=O)c1ccccc1)Nc1cccc(-c2nc3ccccc3s2)c1 | 103 | -2% | ? | 18µM* | -54% | ?
O=C(Cn1c(=O)n(Cc2ccc3c(c2)OCO3)c(=O)c2oc3ccccc3c21)Nc1ccccc1F | / | 3% | -21% | -16% | -2% | 0%
COC(=O)[C@]12CCCCC=C1N(Cc1cccc3ccccc13)C(=O)[C@H](CC(=O)NCc1ccc(C)o1)C2 | 0 | / | ? | 21µM* | / | /
Clc1ccccc1C(c1ccccc1)(c1ccccc1)n1ccnc1 | -24 | 16%[56.1 µM] | 8.1µM* | 10µM* | 20µM* | ?
CCOC(=O)CNC(=S)N(Cc1ccco1)Cc1ccccc1Cl | -14 | / | ? | 7% | 0% | 26%
C#CCOCCOCCOCCNc1nc(N2CCN(C(=O)[C@H](CCC(=O)O)n3cc([C@@H](N)CC(N)=O)nn3)CC2)nc(N2CCN(C(=O)[C@H](CCC(=O)O)n3cc([C@@H](N)CC(N)=O)nn3)CC2)n1 | 3 | 2% | -17% | -6% | 0% | 0%
Cc1ccc(Cn2c(Sc3ncccn3)nc3c2c(=O)[nH]c(=O)n3C)cc1 | 15 | -3% | ? | 16µM* | -60% | -5%
Cc1oc(-c2ccc(Cl)cc2)nc1CN1CCC(C(=O)NCCCN2CCOCC2)CC1 | ? | 7% | 29µM* | ? | -33% | 17%
CCN(C[C@H]1N[C@@](CC)(C(=O)OC)[C@H]2C(=O)N(Cc3ccccc3)C(=O)[C@@H]12)C(C)=O | 15 | 0% | -7% | -1% | -4% | 18%
CCCCC(=O)NC(c1ccccc1Cl)c1ccc2cccnc2c1O (configuration not stated) | 121 | / | 8.2µM* | 6.5µM* | -33% | ?
SMILES | IL-1B inflam inh | TDP1 inh | DT40 TDP1 CPT | TDP1 cell noCPT | HepG2 tox | TGFb SMAD3 inh
COc1cccc(NC(=O)COc2ccc(Br)c(C)c2)c1 | -3 | / | -4% | -9% | -2% | 2%
COc1cc2c(cc1OC)CN(Cc1cc(OC)c(O)c(OC)c1)CC2 | 7 | 5% | -19% | 0% | -8% | 0%
COc1ccc(OC)c(-c2noc(N3CCN(c4ccc(Cl)cc4)CC3)n2)c1 | / | 10% | ? | 15µM* | -6% | -25%
O=C(NCCc1ccccn1)C1CC12CCN(C(=O)c1ccc(F)cc1Cl)CC2 (configuration not stated) | / | / | 23%[9.04 µM] | -10% | / | /
Cc1cc(C(=O)COC(=O)c2cc(O)c3ccccc3c2O)c(C)n1CC1CCCO1 (configuration not stated) | 30 | 8% | 16µM* | ? | -30% | 14µM*
CCOC(=O)Cn1c(=O)oc2cc(S(=O)(=O)N3CCN(c4cccc(C)c4)C(C)C3)ccc21 (configuration not stated) | / | 5% | ? | ? | -28% | ?
COc1ccccc1OCC(=O)NCC1(N2CCOCC2)CCCCC1 | / | 4% | ? | -56% | -2% | 3%
O=S(=O)(c1ccccc1)[C@@]1(c2ccccc2)C[C@@H]2ON=C(c3cccc(-c4ccccc4)c3)[C@@H]2C1 | -1 | -1% | ? | 13µM* | 2% | -8%
Cc1ccccc1NC(=O)Nc1ccccc1C(N)=O | -10 | 3% | 10µM* | ? | 1% | -12%
Cn1c(=O)c2c(nc(NCC3CCCC(CN)C3)n2Cc2ccc(Cl)cc2Cl)n(C)c1=O (configuration not stated) | 13 | / | 4.6µM* | 5.8µM* | -30% | 0%
CCN(c1ccccc1)S(=O)(=O)c1ccc2c(c1)OCCO2 | 55 | -4% | 16µM* | ? | 4% | -16%
COc1ccc(N/N=C(/C(C)=O)N2CCCc3ccccc32)cc1 | -25 | 8% | ? | ? | 9% | -4%
